Myeloid diff 2 – induction of myeloid progenitor differentiation, primary screen, cell-based, flow cytometry, MLPCN library | ER-HoxA9 myeloid progenitors, lysozyme-GFP differentiation | calls only at 10 µM | AID 624256, 2012 | actives 1% (n = 360,000);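 active = normalized GFP-positive differentiation at or above the plate's own cutoff, the solvent-only control mean plus 3 SD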;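 also: cells exposed to compound for four days before flow analysis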
DAGLB inhibitor – DAGLB lipase inhibitors, primary screen, biochemical, fluorescence, HTS; Diacylglycerol lipase-beta (Homo sapiens), Q8NCG7; HEK293T DAGLB membrane lysate, EnzChek fluorogenic substrate; inhibition, % at 5.17 µM; actives 0.059% (n = 340,000); AID 504411, 2011; in the data active = inhibition above about 34%;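 also: 0% = enzyme with vehicle and 100% = wells lacking enzyme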
ABHD5 PLIN5 PPI – ABHD5-PLIN5 interaction inhibitors, primary screen, cell lysate, split luciferase complementation, luminescence | Perilipin-5 (Homo sapiens) + 1-acylglycerol-3-phosphate O-acyltransferase ABHD5 (Homo … | Split G. princeps luciferase complementation, 4 h | inhibition, % at 4 µM | actives 0.78% (n = 360,000) | AID 602281, 2012;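 active = inhibition above the mean inhibition across every tested compound plus 3 SD, cut at about 22% in these data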;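 also: 0% = DMSO only wells and the 100% control is not disclosed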
Target sequence (Q00G26 whole entry, looked up): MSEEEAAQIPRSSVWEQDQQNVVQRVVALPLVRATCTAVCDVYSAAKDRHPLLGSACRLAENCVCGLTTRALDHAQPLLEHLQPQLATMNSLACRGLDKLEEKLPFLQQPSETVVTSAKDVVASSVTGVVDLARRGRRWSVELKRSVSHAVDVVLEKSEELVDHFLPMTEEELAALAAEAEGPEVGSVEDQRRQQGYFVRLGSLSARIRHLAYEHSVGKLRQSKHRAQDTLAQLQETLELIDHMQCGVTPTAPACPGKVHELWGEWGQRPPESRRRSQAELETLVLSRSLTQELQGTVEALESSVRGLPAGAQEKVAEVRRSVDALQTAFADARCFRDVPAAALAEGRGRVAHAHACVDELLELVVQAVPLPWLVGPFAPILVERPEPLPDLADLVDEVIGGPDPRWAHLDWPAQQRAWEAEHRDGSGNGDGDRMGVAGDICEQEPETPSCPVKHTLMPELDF
Target sequence (Q8WTS1 whole entry, looked up): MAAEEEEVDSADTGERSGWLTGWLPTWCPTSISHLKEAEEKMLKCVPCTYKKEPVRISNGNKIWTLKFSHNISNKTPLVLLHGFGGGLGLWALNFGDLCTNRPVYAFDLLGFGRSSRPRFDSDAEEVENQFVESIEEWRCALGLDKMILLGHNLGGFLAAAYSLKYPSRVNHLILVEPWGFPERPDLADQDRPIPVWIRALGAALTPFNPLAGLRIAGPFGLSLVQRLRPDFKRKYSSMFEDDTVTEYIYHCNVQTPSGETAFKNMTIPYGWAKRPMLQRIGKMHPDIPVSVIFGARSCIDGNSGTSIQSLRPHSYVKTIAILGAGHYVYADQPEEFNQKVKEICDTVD
sPLA2-III inh – human group III sPLA2 inhibitors, primary screen, biochemical, QFRET, BODIPY PC-A2 liposome substrate | Group 3 secretory phospholipase A2 (Homo sapiens), Q9NZ20 | AID 743126, 2013 | QFRET BODIPY PC-A2 liposome hydrolysis, fluorescence | inhibition, % at 12.2 µM | actives 0.56% (n = 370,000);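 active = inhibition above mean plus 3 SD of compounds lying within the high and low control bounds, cut at about 19% in these data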;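 also: 0% = median of test compound wells and 100% = no enzyme DMSO wells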
Rtt109 Vps75 – inhibitors of C. albicans Rtt109/Vps75 HAT, primary screen, biochemical, ThioGlo CoA-SH fluorescence, plate reader. Histone acetyltransferase RTT109 (Candida albicans (strain SC5314 / ATCC MYA-2876)), …. inhibition, % at 34.9 µM. AID 540336, 2011. actives 0.16% (n = 330,000). purified Rtt109/Vps75, 4 h;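 active = inhibition of at least 50% in every replicate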
H9c2 protect – cardioprotection against H2O2-induced cell death, primary screen, uHTS, H9c2 cells, ATPLite luminescence; H9c2 cardiomyocytes, H2O2 injury protection, 2 h; protection from H2O2 cell death, % at 20 µM; actives 0.63% (n = 360,000); AID 588492, 2011;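 active = compounds giving at least 50% protection of heart cells from peroxide-induced death in the single-dose screen, raw or plate-pattern-corrected value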;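 also: 0% = DMSO wells with peroxide and 100% = DMSO wells without peroxide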
hGIII sPLA2 conf – human group III sPLA2 inhibitors, confirmation, biochemical, QFRET, triplicate | actives 34% (n = 2,000) | recombinant hGIII-sPLA2, BODIPY PC-A2 QFRET fluorescence | inhibition, % at 12.2 µM | AID 743280, 2014 | shares compounds with sPLA2-III inh;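 active = mean inhibition across triplicates above the hit cutoff set in the earlier primary screen, cut at about 19% in these data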;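 also: 0% = enzyme with DMSO and 100% = DMSO wells lacking enzyme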
BODIPY interf – 535nm fluorescence optical interference, confirmation, artefact control for HGIII-sPLA2 inhibitor project, biochemical, QFRET; BODIPY FL product fluorescence interference; inhibition, % at 12.2 µM; actives 8.5% (n = 2,000); shares compounds with sPLA2-III inh;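 active = average inhibition above the solvent-only control mean plus 3 SD, cut at about 6% in these data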;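 also: 0% = DMSO with substrate plus product and 100% = DMSO with substrate alone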
535nm interf DR – 535nm fluorescence optical interference, dose response, artefact control for HGIII-sPLA2 inhibitor project, biochemical, QFRET; IC50, µM; shares compounds with sPLA2-III inh; AID 743455, 2014; 240 tested, under 10 active; BODIPY FL product fluorescence interference, cell-free;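 active = IC50 at or below 10 µM; inactive = IC50 above 10 µM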
* = called active by the depositor; i = inactive; ? = inconclusive; nt = no result given; ! = repeats disagree. The list is not random: actives were taken first. Their share in the collection is about 2.9%.

SMILES	Myeloid diff 2	DAGLB inhibitor	ABHD5 PLIN5 PPI	sPLA2-III inh	Rtt109 Vps75	H9c2 protect	hGIII sPLA2 conf	BODIPY interf	others
Cc1cc(Br)cc(/C=N/NC(=O)c2ccc3c(c2)OCO3)c1O	?	-1	-3	36*	0	21	40*	2	535nm interf DR=>122
O=C(NCCNc1ccc([N+](=O)[O-])cc1)c1cccc(Br)c1	i	1	-4	23*	0	-8	0	-5
O=C(NN1C(=O)C2C3C=CC(C3)C2C1=O)c1ccncc1 (stereo unspecified)	i	1	0	7	4	0	nt	nt
CC(C)(C)Nc1nc(Cl)nc(NC(C)(C)C)n1	i	-8	0	23*	-2	-4	10	-10
Cc1ccsc1/C=N/n1c(C2CCCCC2)n[nH]c1=S	i	-5	-7	8	-3	-7	nt	nt
CC(C)Nc1ncnc2c1cnn2Cc1ccc(Cl)cc1	i	0	8	-6	-5	10	nt	nt
CC(=O)c1cccc(NC(=O)COC(=O)C2CCCN2C(=O)c2cccs2)c1 (stereo unspecified)	i	-3	3	-4	-10	-4	nt	nt
COc1ccc(C(=O)NC(=S)Nc2nc(C)c(C(=O)N(C)C)s2)cc1	i	0	4	22*	-6	-2	15	-4
O=C(CN1N=C(C(F)(F)F)CC1(O)c1ccc([N+](=O)[O-])cc1)c1ccccc1 (stereo unspecified)	i	-5	-2	-16	10	6	nt	nt
Cc1cccnc1NC(=S)NCCc1ccccc1	i	-6	-1	16	3	-11	nt	nt
C#CCOCCOCCOCCNc1nc(N2CCN(C(=O)[C@H](CCCCN)n3cc(CN)nn3)CC2)nc(N2CCN(C(=O)[C@H](CO)n3cc([C@@H](N)C(C)C)nn3)CC2)n1	i	-1	8	1	-1	0	nt	nt
O=C(C#Cc1ccccc1)c1ccc([N+](=O)[O-])cc1	i	12	6	-1	11	-24	nt	nt
NC(=O)C1CC(=O)N(c2ccc(OCc3c(Cl)cccc3Cl)cc2)C1 (stereo unspecified)	i	3	2	11	-4	-1	nt	nt
Cc1c(C(=O)NN)nn(-c2ccc(F)cc2)c(=O)c1C#N	i	1	-13	-21	1	4	nt	nt
CCN1CC(CNCc2cn(-c3ccc(OC)cc3)nc2-c2ccccc2Cl)CC1=O (stereo unspecified)	i	-1	-1	-7	18	-4	nt	nt
C[N+]1(C)CC2=Cc3ccccc3CC2C1 (stereo unspecified)	i	-1	-4	3	?	3	nt	nt
O=C(c1ccccc1O)N1N=C(C(F)(F)F)CC1(O)c1ccc([N+](=O)[O-])cc1 (stereo unspecified)	i	5	-4	21*	-2	6	13	5
COc1ccc(NC(=S)NC2CC3CCC2C3)c(OC)c1 (stereo unspecified)	i	0	-4	21*	-6	-7	20*	-1
CCCCCCCCCCCCCCCC[N+](C)(C)CCl	nt	-1	6	-9	-15	-20	nt	nt
CN(C)CC(C)(C)CN=Cc1c(O)[nH]c2ccccc12	i	3	0	19*	8	6	15	-2
Cc1ccc(Cn2c(=S)[nH]c3ccccc3c2=O)cc1	i	-6	-3	8	2	-1	nt	nt
Clc1ccc(-c2csc(N3CCCCCC3)n2)cc1	i	-9	-10	23*	-2	-6	27*	6.7*
N#C/C(=C\c1ccc2c(c1)OCCO2)C(=O)NC1CCCCC1	i	-2	-1	24*	6	8	1	-11
S=C1NC(c2ccccc2)=NCN1c1ccc(Cl)cc1	i	-1	1	0	-3	-5	nt	nt
CCOCCCn1c(SC(C(=O)Nc2cc(C)ccc2C)c2ccccc2)nnc1-c1ccc(Cl)cc1 (stereo unspecified)	i	0	-4	20*	2	-1	-8	-5
SMILES	Myeloid diff 2	DAGLB inhibitor	ABHD5 PLIN5 PPI	sPLA2-III inh	Rtt109 Vps75	H9c2 protect	hGIII sPLA2 conf	BODIPY interf	others
O=S(=O)(Cc1ccccc1)CS(=O)(=O)Cc1ccccc1	i	-3	12	13	-20	-3	nt	nt
COc1cccc(C(Nc2ccccc2)c2ccc3ccc(C)nc3c2O)c1 (stereo unspecified)	i	nt	1	22*	nt	nt	5	8.3*
c1ccc(Oc2nc(Oc3ccccc3)nc(N3CCOCC3)n2)cc1	i	-6	0	-4	3	-15	nt	nt
CCOC(=O)c1ccccc1-n1nnnc1C	i	-1	-8	2	0	2	nt	nt
CCCCCn1c(=NC(=O)c2cccnc2)c(C#N)cc2c(=O)n3cccc(C)c3nc21	i	4	4	20*	-26	27	1	-4
CC(C)OC(=O)CSc1nnc(SCc2cccc3ccccc23)s1	i	-15	4	-28	9	-10	nt	nt
NC(c1csc(NC(=O)Nc2ccccc2)n1)C1CCCCC1 (stereo unspecified)	i	nt	-6	22*	nt	-5	8	-12
CCc1ccccc1-n1ncc(C(=O)Nc2ccccc2OC)c1C	i	-5	3	-1	-5	-5	nt	nt
Cc1ccc2nc(/C(C#N)=C\c3ccc([N+](=O)[O-])o3)[nH]c2c1	?	2	-10	-6	5	-15	nt	nt
Oc1ccc(-c2csc(Nc3cccc4ccccc34)n2)cc1O	i	8	-7	21*	-8	49	9	11*
S=c1[nH]nc(Cc2ccccc2)n1-c1ccc(Cl)cc1	i	2	-2	20*	0	-2	21*	2
